Source: PubChem BioAssay
Only some compounds are listed: those with a hit (about 11% of all), similar ones and a draw of the others.
JMJD2A Tudor inh: inhibitors of human JMJD2A Tudor domain; 390,000 tested, 4.4% active; Potency, µM (titrated, usually from 114 µM), for the others: top-dose activity change, negative = inhibition, actives largely listed as inhibitors; AlphaScreen JMJD2A-Tudor / H3K4me3 peptide binding; O75164; also: potency is read from the fitted curve at half-maximal effect; % is scaled to controls: 0 for no effect and ±100 for the full control effect; nearly all actives have a fitted effect of over 50% in size
PI5P4K alpha inh: PI5P4K alpha (human) kinase inhibition; max response, %; PI5P4Kalpha enzyme, ADP-Glo luminescence, 60 min; active compounds read low; P48426; 330,000 tested, 1.2% active; active = max response of -50% or lower; inconclusive = between -30% and -50%; inactive = -30% or higher; also: value at the top dose of about 77 µM; % is scaled to controls: 0 for no effect and ±100 for the full control effect
Target sequence (P48426 whole entry, looked up): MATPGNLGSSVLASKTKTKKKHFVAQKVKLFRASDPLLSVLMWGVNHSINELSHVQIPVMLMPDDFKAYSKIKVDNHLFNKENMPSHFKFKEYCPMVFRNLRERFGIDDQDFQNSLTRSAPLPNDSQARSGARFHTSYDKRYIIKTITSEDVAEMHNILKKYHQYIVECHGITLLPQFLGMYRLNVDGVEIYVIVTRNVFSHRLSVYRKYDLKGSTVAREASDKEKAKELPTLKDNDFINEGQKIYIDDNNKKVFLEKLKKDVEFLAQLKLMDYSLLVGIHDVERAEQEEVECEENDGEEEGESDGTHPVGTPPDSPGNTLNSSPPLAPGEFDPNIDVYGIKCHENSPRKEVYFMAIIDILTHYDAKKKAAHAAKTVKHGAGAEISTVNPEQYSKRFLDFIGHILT
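ADP-Glo luminescence end-point read after a 60 min room-temperature kinase reaction of PI5P4Kalpha plus substrate, initiated with ATP at 5 microM final. Buffer: 0.038 M HEPES pH 7.4, EGTA, 0.1% CHAPS, 5% DMSO.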
BAZ2B block: inhibitors of human BAZ2B bromodomain; Q9UIF8; 360,000 tested, 4.4% active; Potency, µM (doses to about 114 µM), for inactives: top-dose activity change, negative = inhibition, hits mostly inhibitors; AlphaScreen BAZ2B-H3K14Ac peptide displacement; also: potency is read from the fitted curve at half-maximal effect; % is scaled to controls: 0 for no effect and ±100 for the full control effect; nearly all actives have a fitted effect of over 60% in size
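BAZ2B (50 nM) with biotin-H3(5-23)K14Ac peptide (50 nM) in PBS pH 7.4, 0.01% Tween-20, preformed 30 min, then compound 30 min at room temperature; top concentration 110uM. AlphaScreen streptavidin donor/nickel chelate acceptor beads (10 ug/mL final), 20 min dark, signal read.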
G9a inh: blocks human histone lysine methyltransferase G9a. Q96KQ7. G9a H3K9 monomethylation, AlphaScreen, 2 h. Potency, µM (highest dose often 102 µM), for the others: at the highest dose activity, negative = inhibition, actives largely listed as inhibitors. 350,000 tested, 8.8% active. AID 504332; also: potency is read from the fitted curve at half-maximal effect; % is scaled to controls: 0 for no effect and ±100 for the full control effect; nearly all actives have a fitted effect of over 75% in size
Target sequence (Q96KQ7 913-1193 limits assumed): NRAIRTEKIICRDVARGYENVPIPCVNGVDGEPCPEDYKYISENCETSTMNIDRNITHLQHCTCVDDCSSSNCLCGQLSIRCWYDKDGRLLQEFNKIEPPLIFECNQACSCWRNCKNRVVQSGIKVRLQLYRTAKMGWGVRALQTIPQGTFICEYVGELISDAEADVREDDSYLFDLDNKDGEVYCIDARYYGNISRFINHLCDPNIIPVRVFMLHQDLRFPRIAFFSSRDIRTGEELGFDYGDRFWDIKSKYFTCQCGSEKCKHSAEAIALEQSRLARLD
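Methyltransferase reactions run at room temperature for 2 h (20 nM enzyme, 500 nM biotin-H3K9 peptide, 20 uM SAM) after a 15 min compound preincubation; product detected by AlphaScreen beads and anti-H3K9me1 antibody.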
L3MBTL1 inh: inhibitors of human L3MBTL1. Q9Y468. AlphaScreen L3MBTL1–H3K9me1 peptide binding. Potency, µM (titrated, usually from 57.1 µM), for the others: top-dose activity, negative = inhibition, most hits filed as inhibitors. 230,000 tested, 0.66% active. AID 485360; also: potency is read from the fitted curve at half-maximal effect; % is scaled to controls: 0 for no effect and ±100 for the full control effect; nearly all actives have a fitted effect of over 60% in size
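AlphaScreen proximity signal between nickel-chelate acceptor and streptavidin donor beads (final 10 ug/mL) reports binding of 50 nM L3MBTL1 to 75 nM biotin-H3 K9me1 peptide; complex incubated with compounds 30 min at room temperature; cefsulodin titration as control.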
HP1b chromo inh: HP1-beta chromodomain-methylated histone interaction inhibition. AlphaScreen HP1-beta / biotin-H3K9me3 peptide binding. 390,000 tested, 0.56% active. Potency, µM (doses to about 114 µM), for inactives: top-dose activity change, negative = inhibition, actives largely listed as inhibitors. AID 540317; also: potency is read from the fitted curve at half-maximal effect; nearly all actives have a fitted effect of over 70% in size
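Compound inhibition of the preformed complex between 50 nM HP1-beta and 50 nM biotinylated H3K9me3 peptide was read by AlphaScreen. Buffer was PBS pH 7.4 with 0.01% Tween-20. Incubations ran 30 min at room temperature, with 10 ug/mL donor/acceptor beads.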
The depositor's hits bear a star; u = inconclusive; x = no result shown; ! = not confirmed by another sample; [ ] = dose if it differs, or a comment. Unless noted, calls follow the shape of the dose curve; as a rule, active = well fitted inhibition curve with a large enough effect; inconclusive = small, poorly fitted or top-dose-only effect; inactive = no such curve, though single readings can be large or run the other way.

SMILES	JMJD2A Tudor inh	PI5P4K alpha inh	BAZ2B block	G9a inh	L3MBTL1 inh	HP1b chromo inh
Cn1c(CNS(=O)(=O)c2ccc(Cl)cc2)n[nH]c1=S	6.31µM*	-4.7	8.8%	u	4.8%	32.9%
CCOC(=O)C1=C(C)N(CCCC(=O)O)C(=O)NC1c1cccs1 (centres undefined)	-3.5%	-66.2*	x	x	x	25.7%
O=C(CCN1CCN(c2ccccc2F)CC1)c1ccc(Br)cc1	-25.5%	-11.4	-4.5%	3.16µM*	-1.1%	20.1%
CC(=O)OCCCn1c(C)[n+](C)c2cc(Cl)c(Cl)cc21	31.6µM*	-0.5	-30.3%	31.6µM*	-0.8%	-28.4%
CCOc1cc(S(=O)(=O)NCCc2c(C)[nH]c3ccc(C)cc23)ccc1F	50.1µM*	x	35.5µM*	-46.0%[59 µM]	x	-4.7%
COc1ccc(N2CCN(C(=O)COc3ccccc3C#N)CC2)cc1	-25.8%	x	-32.4%	u	x	1.3%
Cc1ccc(-c2nc3cnccn3c2Nc2ccccc2)o1	u	-13.7	-33.2%	7.94µM*	-2.6%	u
COC(=O)C(CC(C)C)NS(=O)(=O)c1ccccc1Br (centres undefined)	47.6%	x	x	x	x	71.9%
COCCNC(=O)c1cn(C(C)c2ccccc2F)nn1 (centres undefined)	-10.9%	6.1	-1.6%	-2.4%[12.7 µM]	x	21.8%
CC(=O)c1ccc(S(=O)(=O)NCCC(=O)NC2CCN(Cc3ccccc3)CC2)cc1	4.47µM*	-2.4	x	x	0.5%	14.1µM*
COc1ccc(OC)c(-n2c(-c3ccccc3)n[nH]c2=S)c1	3.16µM*	-1.0	-4.6%	u	x	21.0%
Cc1ccc(NNC(=O)c2cc(C(C)(C)C)nn2Cc2ccccc2)cc1	70.8µM*	0.6	0.1%	3.55µM*	-21.3%	u
CC1CCN(C(=O)CN(CCc2ccccc2)S(C)(=O)=O)CC1	-6.8%	0.4	5.6%	7.2%	7.9%	28.8%
Cc1ccc(Nc2c([N+](=O)[O-])ccc3nonc23)c(C)c1	u	-1.9	u	u	x	u
COc1ccc(-c2nc(SC(C)C(=O)NCC3CCCO3)n[nH]2)cc1 (centres undefined)	-14.5%	0.7	-8.8%	15.8µM*	3.2%	20.1%
CC1CCC2C(C1)Nc1c(C(=O)O)cccc1C2(C)C (centres undefined)	-28.2%	1.7	79.4µM*	x	-9.3%	23.4%
O=C(Nc1ccc(Cl)cc1)N1CCN(c2ccc3nnc(-c4ccc(F)cc4)n3n2)CC1	-16.7%	-8.7	10.9%	6.1%[59 µM]	-8.6%	12.8%
CCC(=C(c1ccc(OC)cc1)c1ccc(OC)cc1)c1cn(CC(O)CN(CCO)CCO)c2ccccc12 (centres undefined)	44.7µM*	32.0	35.5µM*	39.8µM*	-20.1%	-5.7%
CSc1ccccc1NC(=O)Nc1cccc(Cl)c1Cl	-12.6%	x	7.4%	0.4%[59 µM]	x	30.2%
N#Cc1cccc(-c2nc(NCCN3CCOCC3)c3ccccc3n2)c1	x	x	x	-0.3%[0.501 µM]	x	x
O=C1CCCC(=O)N1c1ccc(N2CCN(c3ccccc3)CC2)c([N+](=O)[O-])c1	-9.9%[57.1 µM]	-7.6	-38.1%	-9.7%	0.0%	-14.0%
CCn1c(C)[n+](CCOC(C)=O)c2cc(Cl)c(Cl)cc21	-8.4%	2.4	u	x	5.4%	10.5%
CCOC(=O)c1c(-c2ccccc2)oc2ccc(O)cc12	-5.8%	18.4	70.8µM*	-22.2%[0.501 µM]	2.2%[2.29 µM]	37.5%
COc1ccc(CC(=O)Nc2cc(Cl)ccc2N2CCCC2)cc1	-26.4%	3.2	-10.0%	44.7µM*	x	11.3%
O=C1c2ccccc2C(=O)N1c1cccc(N2C(=O)c3ccccc3C2=O)n1	-8.5%	x	x	x	x	39.1%
SMILES	JMJD2A Tudor inh	PI5P4K alpha inh	BAZ2B block	G9a inh	L3MBTL1 inh	HP1b chromo inh
COc1ccccc1-c1cc2nc(C)c(CCC(=O)NCCc3cccc(C)c3)c(C)n2n1	-14.8%	x	-5.5%	-2.0%[59 µM]	x	23.4%
COc1ccc(-c2csc3nc(-c4cccnc4)nc(N4CCC(C(N)=O)CC4)c23)cc1OC	-29.1%	-19.9	-32.3%	u	-0.2%	4.4%
Cc1ccccc1OCC(O)CN1CCN(CCN2C(=O)c3cccc4cccc(c34)C2=O)CC1 (centres undefined)	u	2.5	u	79.4µM*	-16.8%	-24.4%
C=CCn1c(SCC(=O)Nc2c(C)n(C)n(-c3ccccc3)c2=O)nc2scc(-c3ccccc3)c2c1=O	-13.0%[57.1 µM]	5.0	-7.7%	-48.6%[59 µM]	x	41.1%
Cc1cn(C)c(CC(=O)Nc2ccc(F)cc2Cl)c1C(=O)O	-15.0%	x	-12.5%	-6.3%[59 µM]	x	11.1%
Brc1ccc(CNCCCSc2nnnn2-c2ccccc2)cc1	-1.3%	x	-19.0%	0.0%[59 µM]	x	41.1%
CCOC(=O)C1CCCN(Cc2cc(Br)c(OC)cc2OC)C1 (centres undefined)	2.82µM*	x	50.1µM*	u	-5.6%[11.4 µM]	u
Cn1c(=O)c2c(nc(NCc3ccccc3)n2C)n(C)c1=O	-14.6%	0.4	2.7%	7.7%[12.7 µM]	2.0%	20.6%
O=C(COC(=O)c1cc(-c2ccco2)nc2ccccc12)NCc1ccccc1	-7.9%	u	10.5%	44.7µM*	x	26.2%
CCOC(=O)c1nc2ccccc2s1	11.6%	1.2	10.3%	9.6%[59 µM]	7.2%	31.3%
CCOC(=O)c1c(C)[nH]c(CCC(=O)Nc2ccc(N(CC)CC)cc2C)c1C	u	x	-17.8%	-48.5%[59 µM]	x	1.9%[57 µM]
CCN1CCN(c2cc(C)c3cc(NC(=S)N4CCCCC4)ccc3n2)CC1	-34.5%	4.2	-32.2%	44.7µM*	x	-13.2%
Cc1ccc(C)c(CSc2cn(CC(=O)N3CCCC3)c3ccccc23)c1	-30.0%	x	u	-9.4%[59 µM]	x	6.8%
C=CCc1cccc(C=Nc2cc(Br)ccc2O)c1O	u	1.1	u	44.7µM*	-4.6%	8.6%
CCCN(C(=O)c1cc(S(=O)(=O)N2CCc3ccccc32)cn1C)c1ccc(OCC)cc1	-6.2%	x	-2.4%	-13.5%[59 µM]	x	17.3%
Cc1cc(C)cc(C(=O)Nc2nnc3n2CCS3)c1	-22.6%	x	u	7.9%[59 µM]	x	20.1%[57 µM]
COc1ccc(NC(=O)c2ncn(-c3ccccc3)n2)cc1Cl	5.1%	x	-1.3%	11.7%[59 µM]	x	23.5%
CCn1c(/C=C/Nc2ccccc2)[n+](CC)c2ccc(Cl)cc21	-23.0%	0.1	2.7%	44.7µM*	-5.1%	6.6%
CCc1ccccc1NC(=O)Nc1ccc2snnc2c1	7.7%	x	-3.0%	10.9%[59 µM]	x	25.5%
Cc1cc(/C=C2\NC(=O)N(Cc3ccc(Cl)cc3)C2=O)c(C)n1C	-28.8%	-12.3	-28.4%	15.8µM*	-22.2%	21.9%
Cn1c(CNc2ccccc2O)nc2ccccc21	u	-0.7	u	3.55µM*	-7.3%	2.3%
